Consider seven molecules from PubChem BioAssay (NCATS).

Results filed as inconclusive are left out. Calls of active or inactive are those of the source. Unless noted, the call rests on the fitted dose curve; in most records, active means well fitted curve in the direction sought with a large enough effect; inconclusive means small, poorly fitted or top-dose-only effect, or another doubt; inactive means no such curve, though single readings can be large; an effect the other way counts as inactive or inconclusive.

Assay [1] concerns the target Ubiquitin carboxyl-terminal hydrolase 2 (Homo sapiens) (UniProt O75604). As to the kind of experiment: qHTS Validation Assay for Inhibitors of Ubiquitin-specific Protease USP2a Using CHOP2 as the Reporter (AID 463106). The essentials: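 Inhibition is expressed relative to NEM as the full-inhibition control, with concentration-response curves classed by fit quality, magnitude and activity. Enzyme (USP2 core, 10nM) meets 25nM Ub-CHOP2 after compound preincubation; readings are taken at 60min.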
On the technique in general: Quantitative high-throughput screening tests each substance at several concentrations.

In assay [2] the target is DNA polymerase III PolC-type (Bacillus subtilis (strain 168)) (UniProt P13267). As to the kind of experiment: qHTS Validation Assay for the Inhibitors of DNA Replication in Gram-Positive Bacteria (AID 485295).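 Further: PicoGreen fluorescence of double-stranded DNA made on primed circular M13 template; series mostly up to about 57 µM.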 Put shortly:
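Reconstituted B. subtilis Pol III holoenzyme (PolC, beta clamp, SSB, primase) preincubated with compound, then M13Gori single-stranded circular template with dNTPs/NTPs added; room temperature reaction. Stopped with EDTA/PicoGreen; dsDNA fluorescence read, EDTA as full-inhibition control.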

Assay [3] in a line: qHTS Validation Assay to Find Inhibitors of Chronic Active B-Cell Receptor Signaling (AID 485345; active means well fitted curve in the direction sought with a large enough effect in the main read-out, with a control signal flat, not every such curve was filed as active). Put shortly:
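TMD8 ABC-DLBCL cells with dox-inducible green luciferase–IκBα fusion and red native luciferase; compounds 46 uM–3 nM, 4 h at 37C with doxycycline in 0.5% FBS IMDM. Green/red ratio normalized to basal and 10 uM MG-132.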

Assay [4] addresses Beta-2 adrenergic receptor (Homo sapiens) (UniProt P07550). The assay can be described thus: qHTS validation assay of beta-arrestin-biased ligands of beta2-adrenergic receptor (AID 485366). Put shortly:
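Agonism was measured as beta-arrestin recruitment to recombinant beta2-AR, releasing tTA to drive luciferase. Cells were exposed for 18 hr at 37 degrees C to a series up to 46 microM. %Activity from corrected luminescence gave concentration-response curves.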

Assay [5] is described as follows: Quantitative high throughput screen for delayed death inhibitors of the malarial parasite plastid, 96 hour incubation (AID 488745).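 Further: luciferase-expressing P. falciparum in erythrocytes at 2% hematocrit and 0.1% parasitemia; series mostly up to about 29 µM; nearly all actives have a fitted effect of over 70% in size.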 Put shortly:
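Readout is firefly luciferase luminescence from an integrated reporter in P. falciparum; lower signal marks inhibited growth. Cultures at 2% hematocrit and 0.1% parasitemia were treated with compound across two generations (96 h, 37 C, 5% CO2).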

Assay [6] has as its target Thioredoxin reductase 1, cytoplasmic (Rattus norvegicus) (UniProt O89049). As to the kind of experiment: qHTS Assay for Substrates of Mammalian Selenoprotein Thioredoxin Reductase 1 (TrxR1) (AID 488772).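 Further: series mostly up to about 57 µM; a drop in NADPH fluorescence below the no-compound background marks a TrxR1 substrate.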 The essentials: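 In this dual-purpose format, potential substrates are identified from the first fluorescence read after selenite addition, not from the 8-minute delta. Rat enzyme is preincubated with NADPH and then with compound at ~22 deg C.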

Assay [7] has the same target. As to the kind of experiment: qHTS Assay for Inhibitors of Mammalian Selenoprotein Thioredoxin Reductase 1 (TrxR1) (AID 488773).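 Further: drop in NADPH fluorescence over an 8 min run after selenite addition; series mostly up to about 57 µM; nearly all actives have a fitted effect of over 40% in size.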 Conditions: Potency: inhibition. Put shortly: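 Inhibition is scored from the loss of NADPH fluorescence between first and last reads of an 8-min kinetic run. Selenite (400 uM) was the substrate, added after 15 min compound preincubation at room temperature.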

For assay [8], the target named is M-phase phosphoprotein 8 (Homo sapiens) (UniProt Q99549). The assay can be described thus: qHTS Validation Assay for Inhibitors for MPP8 Chromodomain Interactions with Methylated Histone Tails (AID 488949). Further: top concentration of the series differs between compounds; nearly all actives have a fitted effect of over 55% in size. The essentials:
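MPP8 (50 nM) was pre-bound to 50 nM biotinylated H3(1-18)K9me3 peptide in PBS pH 7.4 with 0.01% Tween-20. Compounds were then added for 30 min at room temperature, and complex disruption was read by AlphaScreen with streptavidin donor and nickel-chelate acceptor beads.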

Assay [9] has as its target Chromobox protein homolog 1 (Homo sapiens) (UniProt P83916). As to the kind of experiment: qHTS Validation Assay for Inhibitors of HP1-beta Chromodomain Interactions with Methylated Histone Tails (AID 488953).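 Further: loss of AlphaScreen luminescence from HP1-beta binding biotinylated H3K9me3 peptide; series mostly up to about 110 µM; nearly all actives have a fitted effect of over 50% in size.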 Put shortly:
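Disruption of preformed HP1-beta:H3K9me3 peptide complexes (both 50 nM, PBS pH 7.4 with 0.01% Tween-20) is measured by AlphaScreen after 30 min compound exposure at room temperature, using streptavidin donor and nickel chelate acceptor beads at 10 ug/mL final.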

Assay [10] addresses Methanococcus maripaludis chaperonin (MmCpn) (UniProt Q6LX38). As to the kind of experiment: High-Throughput Screening for Modulators of Cytosolic Chaperonin Activity: MmCpn Primary Screen (AID 488978).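 Further: 50 nM MmCpn enzyme hydrolysing 30 µM ATP at 37 °C.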 The essentials: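 MmCpn at 50 nM final was preincubated 5 min at RT with compound. ATP was then added at 30 uM final for 10 min at 37 C. ADP formed was detected by Transcreener HTRF (665/590 nm).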

Assay [11] deals with Transient receptor potential cation channel subfamily V member 1 (Homo sapiens) (UniProt Q8NER1). The assay can be described thus: HTS Assay for Compounds that Act as Enhancers of the Vanilloid Receptor 1 (AID 488979). Put shortly: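 TRPV1-expressing cells loaded with Fluo-8 calcium dye; compounds added and calcium influx read kinetically for 3 min (agonist phase), then capsaicin at EC20 added and read 2 min more for enhancement. Fluorescence ex 480/em 520 nm.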

For assay [12], the target named is D(1A) dopamine receptor (Homo sapiens) (UniProt P21728). As to the kind of experiment: HTS Assay for Allosteric Agonists of the Human D1 Dopamine Receptor: Primary Screen for Agonists (AID 488981). The essentials:
(§1)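 Tetracycline-induced HEK293 T-REx cells force-coupled to calcium signalling were incubated overnight at 30 C and dye-loaded at room temperature. Calcium flux over 180 s after compound addition flagged agonists; a further 180 s read after EC20 dopamine flagged potentiators.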

For assay [13] the target is unchanged. The assay can be described thus: HTS Assay for Allosteric Agonists of the Human D1 Dopamine Receptor: Primary Screen for Potentiators (AID 488982). Put shortly: as §1
Assay [14] has the same target. As to the kind of experiment: HTS Assay for Allosteric Agonists of the Human D1 Dopamine Receptor: Primary Screen for Antagonists (AID 488983).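 Further: calcium flux response to an EC80 dopamine challenge measured with no-wash dye; nearly all actives have a fitted effect of over 65% in size.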 Further: potency means the concentration at half of the fitted maximal effect. The essentials: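 Kinetic fluorescence at 1 cycle/sec tracked intracellular calcium in force-coupled, tetracycline-inducible HEK293 T-REx D1 cells. Loss of response to an EC80 dopamine dose, given 180 s after compound, marked antagonists.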

Assay [15] has as its target Tumor susceptibility gene 101 protein (Homo sapiens) (UniProt Q99816). The assay can be described thus: qHTS Validation Assay for Iinhibitors of HIV-1 Budding by Blocking the Interaction of PTAP/TSG101 (AID 485342; calls by dose curve). The essentials: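 Tsg101 binding domain (10 uM) with FITC-labeled PTAP peptide (50 nM) in HEPES pH 7.5 buffer, 20 min at r.t. with compounds. Binding measured by fluorescence polarization.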

Assay [16] has as its target ATP-dependent 6-phosphofructokinase (Trypanosoma brucei brucei) (UniProt O15648). The assay can be described thus: qHTS Validation Assay to Find Inhibitors of T. brucei phosphofructokinase (AID 485368). The essentials: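 ADP-Glo luminescence, two-step: residual ATP depleted, then ADP converted to ATP for luciferase. Enzyme 1.25 nM, F6P 0.5 mM, ATP 0.1 mM, pH 8.0 TEA buffer, 45 min RT. Curves fitted and classed by quality and efficacy.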

For assay [17], the target named is Thyrotropin receptor (Homo sapiens) (UniProt P16473). The assay can be described thus: qHTS Assay for Antagonists of the Thyroid Stimulating Hormone Receptor (AID 488980). Further: series mostly up to about 58 µM. Put shortly: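 TSHR-transfected HEK293 cells (2000/well) in HEPES-buffered HBSS with 70 uM RO 20-1724 were stimulated with 4 nM TSH (EC80, final) in the presence of compound. cAMP was measured by HTRF competition after lysis and 30 min at RT.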

Assay [18] concerns the target Flap endonuclease 1 (Homo sapiens) (UniProt P39748). As to the kind of experiment: qHTS Validation Assay for the Inhibitors of Human Flap endonuclease 1 (FEN1) (AID 488816). Put shortly:
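Steps: add FEN1 (10 nM reagent) or buffer only; pin compounds; hold 15 min at room temperature; start with substrate, 50 nM final; read at 0 and 15 min; correct, normalize and fit a four-parameter Hill curve.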

The nature of assay [19]: Quantitative high throughput screen for delayed death inhibitors of the malarial parasite plastid, 48 hour incubation (AID 488752). Further: nearly all actives have a fitted effect of over 65% in size. The essentials: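 First, compound was pinned into RPMI 1640 medium containing 0.5% Albumax. Next, reporter-parasite-infected erythrocytes were added to 2% hematocrit and 0.1% parasitemia. After 48 h at 37 C under 5% CO2, luciferase detection reagent was added and luminescence read.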

DNA polymerase III PolC-type (Bacillus subtilis (strain 168)), sequence (P13267 whole entry, looked up): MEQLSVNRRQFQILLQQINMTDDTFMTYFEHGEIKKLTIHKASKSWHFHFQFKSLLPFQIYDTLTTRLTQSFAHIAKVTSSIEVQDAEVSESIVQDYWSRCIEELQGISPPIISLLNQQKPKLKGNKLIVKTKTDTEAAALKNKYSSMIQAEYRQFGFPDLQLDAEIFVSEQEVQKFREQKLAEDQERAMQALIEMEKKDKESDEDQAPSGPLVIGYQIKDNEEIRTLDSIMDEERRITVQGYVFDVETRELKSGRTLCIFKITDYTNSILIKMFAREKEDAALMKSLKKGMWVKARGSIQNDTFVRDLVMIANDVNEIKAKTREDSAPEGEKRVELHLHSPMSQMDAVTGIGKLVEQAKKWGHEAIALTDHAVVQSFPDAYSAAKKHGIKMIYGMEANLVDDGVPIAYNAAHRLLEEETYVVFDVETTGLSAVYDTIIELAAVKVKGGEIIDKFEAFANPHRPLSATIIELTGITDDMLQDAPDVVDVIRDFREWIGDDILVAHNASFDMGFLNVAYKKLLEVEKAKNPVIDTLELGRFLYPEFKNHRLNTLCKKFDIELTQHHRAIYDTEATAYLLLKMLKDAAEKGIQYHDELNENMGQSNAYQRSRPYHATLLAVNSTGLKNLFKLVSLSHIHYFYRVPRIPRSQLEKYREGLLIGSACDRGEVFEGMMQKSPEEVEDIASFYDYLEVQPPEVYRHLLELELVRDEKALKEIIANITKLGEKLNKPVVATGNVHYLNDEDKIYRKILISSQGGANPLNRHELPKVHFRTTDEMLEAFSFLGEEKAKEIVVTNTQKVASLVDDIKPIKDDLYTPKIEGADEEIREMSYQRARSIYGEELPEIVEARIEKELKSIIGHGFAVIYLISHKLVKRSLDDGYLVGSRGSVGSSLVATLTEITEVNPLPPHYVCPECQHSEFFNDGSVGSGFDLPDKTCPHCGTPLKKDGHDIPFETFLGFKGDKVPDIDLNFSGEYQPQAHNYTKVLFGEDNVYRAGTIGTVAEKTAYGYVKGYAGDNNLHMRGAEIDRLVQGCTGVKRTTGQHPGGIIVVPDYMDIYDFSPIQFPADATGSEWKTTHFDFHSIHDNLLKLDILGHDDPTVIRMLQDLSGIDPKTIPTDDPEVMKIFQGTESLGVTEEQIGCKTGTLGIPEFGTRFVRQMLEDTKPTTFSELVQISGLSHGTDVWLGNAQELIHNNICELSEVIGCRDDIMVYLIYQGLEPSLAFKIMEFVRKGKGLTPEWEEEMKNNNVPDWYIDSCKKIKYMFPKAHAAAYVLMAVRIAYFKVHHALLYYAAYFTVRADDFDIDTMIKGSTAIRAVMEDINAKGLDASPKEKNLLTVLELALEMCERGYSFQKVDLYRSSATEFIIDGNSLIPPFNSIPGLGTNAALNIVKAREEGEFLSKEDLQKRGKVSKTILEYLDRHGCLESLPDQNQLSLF
Transient receptor potential cation channel subfamily V member 1 (Homo sapiens), sequence (Q8NER1 whole entry, looked up): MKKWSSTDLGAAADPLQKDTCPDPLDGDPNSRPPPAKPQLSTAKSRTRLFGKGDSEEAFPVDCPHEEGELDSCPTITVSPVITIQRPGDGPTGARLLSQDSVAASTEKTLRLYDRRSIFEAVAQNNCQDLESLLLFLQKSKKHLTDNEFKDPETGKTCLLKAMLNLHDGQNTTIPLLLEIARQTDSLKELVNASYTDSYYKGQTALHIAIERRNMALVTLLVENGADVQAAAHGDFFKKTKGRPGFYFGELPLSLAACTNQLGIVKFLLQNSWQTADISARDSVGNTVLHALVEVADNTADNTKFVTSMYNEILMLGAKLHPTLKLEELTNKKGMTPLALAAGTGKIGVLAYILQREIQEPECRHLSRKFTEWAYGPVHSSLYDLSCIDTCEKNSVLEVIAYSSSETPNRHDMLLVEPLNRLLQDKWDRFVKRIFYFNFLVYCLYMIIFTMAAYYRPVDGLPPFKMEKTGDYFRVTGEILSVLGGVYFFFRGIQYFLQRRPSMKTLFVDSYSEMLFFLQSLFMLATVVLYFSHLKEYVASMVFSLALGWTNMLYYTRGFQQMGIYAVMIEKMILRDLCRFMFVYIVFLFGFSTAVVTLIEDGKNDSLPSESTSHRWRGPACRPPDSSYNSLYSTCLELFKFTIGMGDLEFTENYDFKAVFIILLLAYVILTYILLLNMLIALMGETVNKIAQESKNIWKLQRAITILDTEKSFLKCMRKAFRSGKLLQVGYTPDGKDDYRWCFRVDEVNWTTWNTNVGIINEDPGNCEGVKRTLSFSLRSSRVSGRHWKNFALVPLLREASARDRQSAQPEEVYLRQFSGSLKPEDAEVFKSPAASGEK
M-phase phosphoprotein 8 (Homo sapiens), sequence (Q99549 whole entry, looked up): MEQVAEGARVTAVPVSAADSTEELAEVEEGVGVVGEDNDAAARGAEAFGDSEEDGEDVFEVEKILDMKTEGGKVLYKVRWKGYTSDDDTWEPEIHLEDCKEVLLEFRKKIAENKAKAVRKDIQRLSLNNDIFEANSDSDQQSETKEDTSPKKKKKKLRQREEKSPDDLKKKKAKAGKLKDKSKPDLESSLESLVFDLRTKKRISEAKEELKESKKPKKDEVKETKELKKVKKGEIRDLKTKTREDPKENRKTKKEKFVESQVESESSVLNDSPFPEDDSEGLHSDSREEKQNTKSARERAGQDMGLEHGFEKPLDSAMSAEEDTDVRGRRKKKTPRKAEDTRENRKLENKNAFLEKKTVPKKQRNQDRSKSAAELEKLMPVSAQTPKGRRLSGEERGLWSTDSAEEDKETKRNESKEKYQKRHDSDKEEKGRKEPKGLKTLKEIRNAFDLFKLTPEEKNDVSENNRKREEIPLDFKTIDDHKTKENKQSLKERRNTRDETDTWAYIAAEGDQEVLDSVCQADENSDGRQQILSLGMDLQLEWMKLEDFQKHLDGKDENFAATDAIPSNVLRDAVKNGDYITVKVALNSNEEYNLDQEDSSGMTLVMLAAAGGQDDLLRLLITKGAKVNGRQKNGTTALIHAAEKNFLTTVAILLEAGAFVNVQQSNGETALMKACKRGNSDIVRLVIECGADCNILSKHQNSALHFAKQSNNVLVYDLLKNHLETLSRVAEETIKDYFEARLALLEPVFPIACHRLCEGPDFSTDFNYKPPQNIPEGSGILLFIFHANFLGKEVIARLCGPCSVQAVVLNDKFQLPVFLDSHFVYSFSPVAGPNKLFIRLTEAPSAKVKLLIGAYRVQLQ
ATP-dependent 6-phosphofructokinase (Trypanosoma brucei brucei), sequence (O15648 whole entry, looked up): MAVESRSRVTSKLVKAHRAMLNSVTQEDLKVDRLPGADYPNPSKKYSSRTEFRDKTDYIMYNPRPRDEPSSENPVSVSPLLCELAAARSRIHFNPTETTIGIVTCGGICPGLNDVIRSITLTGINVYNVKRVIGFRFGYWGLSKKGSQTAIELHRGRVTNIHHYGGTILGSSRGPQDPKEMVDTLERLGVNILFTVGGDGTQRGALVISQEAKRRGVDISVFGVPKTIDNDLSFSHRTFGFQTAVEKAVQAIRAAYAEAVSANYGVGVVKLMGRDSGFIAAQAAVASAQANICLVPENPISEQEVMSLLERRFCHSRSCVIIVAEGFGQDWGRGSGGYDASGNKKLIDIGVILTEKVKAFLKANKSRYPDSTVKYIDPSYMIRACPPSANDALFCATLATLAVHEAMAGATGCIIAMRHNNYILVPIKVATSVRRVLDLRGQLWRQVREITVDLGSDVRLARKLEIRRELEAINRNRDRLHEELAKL
Thioredoxin reductase 1, cytoplasmic (Rattus norvegicus), sequence (O89049 whole entry, looked up): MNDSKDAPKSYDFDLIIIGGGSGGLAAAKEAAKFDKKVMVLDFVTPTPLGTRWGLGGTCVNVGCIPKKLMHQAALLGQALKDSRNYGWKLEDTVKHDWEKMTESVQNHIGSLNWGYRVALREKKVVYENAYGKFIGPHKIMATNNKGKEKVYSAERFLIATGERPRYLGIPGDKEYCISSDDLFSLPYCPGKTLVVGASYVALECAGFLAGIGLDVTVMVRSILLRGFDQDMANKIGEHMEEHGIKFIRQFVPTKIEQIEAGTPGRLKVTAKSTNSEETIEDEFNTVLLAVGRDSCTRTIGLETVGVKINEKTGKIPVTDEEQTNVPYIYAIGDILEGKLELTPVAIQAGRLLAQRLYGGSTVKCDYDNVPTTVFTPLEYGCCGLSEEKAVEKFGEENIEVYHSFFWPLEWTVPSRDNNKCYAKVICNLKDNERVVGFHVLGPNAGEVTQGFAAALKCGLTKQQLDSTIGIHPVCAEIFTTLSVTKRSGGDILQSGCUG
Chromobox protein homolog 1 (Homo sapiens), sequence (P83916 whole entry, looked up): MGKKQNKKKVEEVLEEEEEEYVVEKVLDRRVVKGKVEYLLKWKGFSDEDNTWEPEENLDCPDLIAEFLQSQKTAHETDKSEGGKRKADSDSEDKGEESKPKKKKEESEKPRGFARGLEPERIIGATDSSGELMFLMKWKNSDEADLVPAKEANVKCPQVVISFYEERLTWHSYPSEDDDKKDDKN
Methanococcus maripaludis chaperonin (MmCpn), sequence (Q6LX38 1-543): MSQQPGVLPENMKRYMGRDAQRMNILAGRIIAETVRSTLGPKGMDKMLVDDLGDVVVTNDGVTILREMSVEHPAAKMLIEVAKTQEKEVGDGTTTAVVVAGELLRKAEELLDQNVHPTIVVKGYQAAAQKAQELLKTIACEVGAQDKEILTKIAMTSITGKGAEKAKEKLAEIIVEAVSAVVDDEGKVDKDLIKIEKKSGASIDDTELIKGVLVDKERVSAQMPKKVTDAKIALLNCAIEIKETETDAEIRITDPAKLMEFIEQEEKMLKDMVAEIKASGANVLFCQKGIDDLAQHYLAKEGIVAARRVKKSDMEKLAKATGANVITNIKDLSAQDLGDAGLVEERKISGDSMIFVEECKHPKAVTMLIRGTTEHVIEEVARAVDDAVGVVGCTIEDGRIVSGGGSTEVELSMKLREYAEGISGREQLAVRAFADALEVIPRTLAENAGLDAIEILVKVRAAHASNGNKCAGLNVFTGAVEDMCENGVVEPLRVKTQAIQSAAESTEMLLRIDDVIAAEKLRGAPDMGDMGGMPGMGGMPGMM

Consider `NC12CC3CC(CC(C3)C1)C2`, for which the Potency entry in [1], in assay [2], in assay [3], in assay [5], in [7] and in assay [8] was “inactive” each time. The Potency result in [9], in [12], in assay [13] and in assay [14] was “inactive” in each case. In addition, the call in [4], in assay [6], in assay [10] and in [11] was inactive.
In the case of `COc1cc2nc(N3CCN(C(=O)c4ccco4)CC3)nc(N)c2cc1OC`, the Potency entry in assay [2], in assay [3], in [16], in [7], in assay [9] and in assay [12] was “inactive” in each case. Further, the Potency result in [13] and in assay [14] was “inactive” each time. Moreover, the call in assay [15], in assay [4], in [6], in [10] and in [17] was inactive.
For `CN1C(C(=O)Nc2ccccn2)=C(O)c2ccccc2S1(=O)=O`, the Potency entry in assay [1], in [2], in [5], in assay [7], in [18] and in [8] was “inactive” in each case. Moreover, the Potency entry in [12], in assay [13] and in assay [14] was “inactive” throughout. Also, the result in [4], in assay [6], in assay [10], in [11] and in assay [17] was inactive.
Take `COc1ccc(CCN(C)CCCC(C#N)(c2ccc(OC)c(OC)c2)C(C)C)cc1OC` (centres undefined): the Potency result in assay [2], in assay [12], in assay [13] and in assay [14] was “inactive” in each case. In addition, the call in assay [4], in [10] and in assay [17] was inactive.
On to `O=C(c1ccc(F)cc1)C1CCN(CCn2c(=O)[nH]c3ccccc3c2=O)CC1`, for which the Potency result in assay [1], in assay [2], in assay [3], in assay [7], in assay [18] and in assay [8] was “inactive” each time. Also, the Potency entry in [9], in assay [12] and in assay [13] was “inactive” each time. In addition, the result in assay [4], in [6], in assay [10], in [11] and in assay [17] was inactive. Besides, the Potency in assay [14] was 5.62 µM (active).
`COc1ccccc1OCC(O)CN1CCN(CC(=O)Nc2c(C)cccc2C)CC1` (centres undefined): the Potency result in [1], in assay [2], in assay [16], in assay [5], in assay [7] and in assay [18] was “inactive” in each case. The Potency entry in assay [8], in assay [9], in assay [12], in assay [13] and in assay [14] was “inactive” each time. The result in assay [4], in assay [10], in assay [11] and in assay [17] was inactive.
For `CC(C)Cc1ccc(C(C)C(=O)O)cc1` (centres undefined), the Potency result in assay [2], in assay [3], in [16], in assay [5], in assay [19] and in assay [7] was “inactive” in each case. Also, the Potency result in assay [8], in assay [9], in assay [12], in [13] and in [14] was “inactive” each time. The outcome in assay [15], in assay [4], in [6], in [10] and in [17] was inactive.
